{"source": "the supplement of paper PMC6555819", "data": [{"tested_on": "VDR:RXRa (NR concentration 270 nM, RXRa partner concentration 90 nM)", "assay": "PBM binding z-score (relative to random genomic background probes); higher = stronger binding; sequences stand for … in GC…GCGATTGACAGCGTAGAATGAAGG", "protocol": "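Protein-binding microarray (Agilent 4x180K custom design, double-stranded 60-nt probes: 5' GC cap, 34-nt variable region, 24-nt constant primer region; full probe sequence given). Purified or IVT nuclear receptor:RXRα heterodimers (3:1 NR:RXRα, mostly 270:90 nM) or homodimers were incubated for 1 h in PBS with 2% milk and no ligand, then detected with Alexa488 antibodies. Fluorescence from o1-orientation probes (~5 replicates averaged) was converted to z-scores against 500 random hg19 background probes. Variable regions are seed direct-repeat (DR0–DR5) sites, all their single-nucleotide variants and half-site ablations.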", "values": [{"sequence": "ACTATTAGTTGACTTTGGGCAACCGATACGACGC", "PBM binding z-score": 0.238}, {"sequence": "TCAAGTAGGTTAGGGGCATTCAGAATGGCGTCGA", "PBM binding z-score": 1.05}, {"sequence": "ACGAGCAGGCCAAGGGTCACTCAAGATTAGTCCG", "PBM binding z-score": 2.72}, {"sequence": "ATCGGAAGGTCGAAGGTGAGTATACCCACCCGAA", "PBM binding z-score": 1.5}, {"sequence": "ATCTCTAGGTAAAGATAGTACAGTGAATGCAAAT", "PBM binding z-score": 0.325}, {"sequence": "ACAGACAGATGAGTGAAGGTAACTCAGCTGGACG", "PBM binding z-score": -0.157}, {"sequence": "CCTTACGGGTCACTGATAGGTTATAGCATTTGGA", "PBM binding z-score": 3.6}, {"sequence": "CAAACTAGGTCACGAAAGCTCAAAGTCGAATGAC", "PBM binding z-score": 2.37}, {"sequence": "TCTTGTAGATCCATAGAGGTTAAGAAAGTGCGCT", "PBM binding z-score": 1.69}, {"sequence": "TCTATTAGTGGATTAGGGCAACCGAAACAGCGGA", "PBM binding z-score": 0.547}, {"sequence": "CCTAGTTGATCAAGGTCACACACGCTATAGGTAC", "PBM binding z-score": 4.91}, {"sequence": "GCATATAGGTAGTACAAGGTGAAAGTCCGATTGT", "PBM binding z-score": 0.154}, {"sequence": "TCTTGTAGATCAATAGAGGTTAAGAAAGTGCGCT", "PBM binding z-score": 1.8}, {"sequence": "ACTATTAGATGACTTAGGGCAACCGATACGACGC", "PBM binding z-score": 0.293}, {"sequence": "TCTATTAGTTTAAGGGCAACCGACGAGTCCGTTT", "PBM binding z-score": 1.61}, {"sequence": "CAAACTATGTCACAGAGGTCAAAGTCCGTGCGTA", "PBM binding z-score": 6.63}, {"sequence": "ATCTCTAGGTAAAAGTTCAGTGATTCCCGAGGAT", "PBM binding z-score": 1.05}, {"sequence": "TCAGATAGGTAAATGCTAGGTGAAAGTCCGATCT", "PBM binding z-score": 0.407}, {"sequence": "CAAACCAGGTCACCGGAAGGTCAAAGTCCGCATG", "PBM binding z-score": 6.39}, {"sequence": "CCTACTAGGTCAATGGTCAGCTAAAGCAGCTCGC", "PBM binding z-score": 1.45}, {"sequence": "AGAATGAGGTTATTAAGATCAGAGAATTGCGGTC", "PBM binding z-score": 2.56}, {"sequence": "CGAACTAGATCAGAACAGGACAGTGAAGGATGAT", "PBM binding z-score": -0.438}, {"sequence": "CCTACTGGGTCAAGGTCATTGATCAGTCAAAGCA", "PBM binding z-score": 4.84}, {"sequence": "CGAACTAGGTTATCCAGGACAGTGAATACATTGA", "PBM binding z-score": 1.57}, {"sequence": "GCTATTAGTTGAAAGGGCCACCGAATGATTCTCG", "PBM binding z-score": -0.0971}, {"sequence": "ATATGTAGGTTAAGGGTCATTTAGGTTGGTTCGC", "PBM binding z-score": 5.38}, {"sequence": "TCTTGTAGATCAATGGAGGTTAAGAAAGTGCGCT", "PBM binding z-score": 1.38}, {"sequence": "CTACCAATGTGAACAAGGTCGTTGATTACTATTC", "PBM binding z-score": 3.77}, {"sequence": "AATACAGGGTCATCGTAGGCCAGCGTACGCACAG", "PBM binding z-score": 5.21}, {"sequence": "CCTTACGGGTCACTGACAGATTATAGCATTTGGA", "PBM binding z-score": 3.13}, {"sequence": "ATCTCTAGATAAAAGTTCAGTGAATCCCGAGGAT", "PBM binding z-score": 0.828}, {"sequence": "CAAACTCGGTCAAAGGTCAAAGTCGAGCCAACCA", "PBM binding z-score": 6.22}, {"sequence": "GATACAGGGCCAAGGCCAGAGTACGCGTATTGAT", "PBM binding z-score": -0.59}, {"sequence": "AGTATGAGGTTATACGTAGATCAGGGAAGAAAGT", "PBM binding z-score": 1.34}, {"sequence": "TCTGCTAGGTCAACGAAGGTCAGCTAATCTGCTA", "PBM binding z-score": 4.97}, {"sequence": "TCGCCTAGGTCATTCAGGGGCCAGTATAGAAAGC", "PBM binding z-score": 3.06}, {"sequence": "CCTACTGGGCCAAGAAAGGTCATTGATTCAGTGA", "PBM binding z-score": 3.68}, {"sequence": "ACTAGTTCGTCAGCTGAGGTCACACACAATTCGG", "PBM binding z-score": 4.7}, {"sequence": "ATCTCTAGGTAAGACTCAGTTCAGTGAGGAACGC", "PBM binding z-score": 0.748}, {"sequence": "CAAACTATGTCAAGGTCAAAGTCGGTTTGTGCCA", "PBM binding z-score": 4.83}]}]}
